# Results as given in PubChem BioAssay AID1053126 (Broad Institute, 2014).
# Potency and affinity values are given separately. A number with no mark means an inactive call.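 How the source made its calls: active means cell killing with a fitted half-effect concentration at or below twice the top valid dose; inconclusive means flat curve with 30 to 70 percent drop, or poor fit; inactive means the rest.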
# Assay: HEK293T cell cytotoxicity, dose response, cytotoxicity control, ATP luminescence, cherry-pick, set 6 (AID 1053126);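 further: 0% = neutral control wells and -100% = mitoxantrone 10 µM positive control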
# Conditions: HEK293T viability, CellTiter-Glo ATP luminescence, 72 h; series mostly up to 26 µM; activity change, negative = cytotoxicity: at the top concentration
row,Compound,"activity change, negative = cytotoxicity"
1,CCOC1=NN(c2ncc(C(F)(F)F)cc2Cl)C(=O)C1,15.9%
2,COc1cc(C(=O)NCCCNc2nc3c(C)cc(C)cc3cc2C#N)cc(OC)c1OC,7.6%
3,O=C(Nc1ccc2c(c1)OCCO2)c1ccc(NC(=O)C2CCCO2)cc1 (stereo not drawn),-0.148%
4,CC(C)CCn1c(CN2CC(C)OC(C)C2)nc2c1c(=O)n(C)c(=O)n2C (stereo not drawn),2.88%
5,CCc1ccccc1S(=O)(=O)Cc1ccc(C(=O)N2CCN(c3ccccc3OC)CC2)o1,-6.49%
6,CCOC(=O)c1cc2c(=O)n3ccccc3nc2n(Cc2ccc(Cl)cc2)c1=N,7.6%
7,Cc1nc2ccccc2c2oc(C(=O)NCCCN3CCC(C)CC3)cc12,-16.4%
8,COCCN1C=C(C(=O)OC)C(c2ccc(Cl)cc2)C(C(=O)OC)=C1,-13.6%
9,CN(C)CCOCCOc1ccc(Cl)c2ccccc12,-24.5%
10,Cc1cccn2c(=O)c3cc(C(N)=S)c(=N)n(CCCOC(C)C)c3nc12,-7.65%
11,CCOC(=O)C(NC(=O)c1ccccc1)(OCC1(CC)COC1)C(F)(F)F (stereo not drawn),-8.47%
12,CCOC(=O)c1cc2c(=O)n3cccc(C)c3nc2n(CC(C)C)c1=NC(=O)c1ccco1,-0.128%
13,CCOc1ccc(-n2c(SCC(=O)Nc3nccs3)nnc2-c2ccoc2C)cc1,0.85%
14,COc1ccc(C(=O)c2sc3nc(-c4ccc(OC)cc4)ccc3c2N)cc1,36.5%
15,CN1CCc2c(sc(NC(=O)Cc3ccccc3)c2C#N)C1,-7.9%
16,Cc1cc(-c2nc3cccnc3s2)ccc1NS(=O)(=O)c1cccs1,2.17%
17,CCOc1ccc2nc(NCCCNS(=O)(=O)c3ccc(C)cc3)c(C#N)cc2c1,31.9%
18,O=C(Nc1ccc(-c2ccco2)cc1)C1CCCN(Cc2ccco2)C1 (stereo not drawn),-13.4%
19,C[C@H](NC(=O)c1nc[nH]c1C(=O)N[C@@H](Cc1ccccc1)C(=O)OC(C)(C)C)C(=O)OCc1ccccc1,12%

row,Compound,"activity change, negative = cytotoxicity"
1,COCc1cc(C)nc(SCC(=O)Oc2ccc(Cl)cc2)c1C#N,-8.93%
2,Cc1noc(C)c1-c1ccc(C(=O)NCCc2ccccc2)c2occc12,-10.6%
3,CC(C)C(=O)Nc1sc2c(c1C(N)=O)CCN(Cc1ccccc1)C2,6.18%
4,COc1ccc(Cn2nnnc2C(CC(C)C)N2CCC(C(N)=O)CC2)cc1 (stereo not drawn),-13.4%
5,O=C(C1=NN(c2ccccc2)C2C(=O)N(c3ccccc3)C(=O)C12)c1ccccc1 (stereo not drawn),50.5%
6,Cc1cccn2c(=O)c(/C=C(\C#N)C(N)=O)c(Oc3ccccc3)nc12,-7.72%
7,COc1ccc(C2C3=C(CCCC3=O)N(CC(=O)O)C3=C2C(=O)CCC3)cc1Cl,-6.96%
8,COc1cc(C(=O)OCC(C)=O)cc(NC(=O)c2ccco2)c1OC,5.21%
9,O=C1CCc2cc(S(=O)(=O)NC(Cc3ccccc3)C(=O)NCCC3=CCCCC3)ccc2N1 (stereo not drawn),8.41%
10,CCCCCCc1cc2cc(S(=O)(=O)c3ccc(F)cc3)c(=O)oc2cc1O,48.1% [at 12 µM]
11,COc1cc(C2C3=C(CC(C)(C)CC3=O)N(C)C3=C2C(=O)CC(C)(C)C3)cc(Br)c1O,5.63%
12,COc1cc(C(c2c(C(=O)O)[nH]c3ccccc23)c2c(C(=O)O)[nH]c3ccccc23)ccc1OCc1ccccc1,-16.5%
13,Cc1c(C=O)c2ccccn2c1C(=O)c1cccs1,-6.91%
14,NC(=O)c1c(NC(=O)Cc2ccccc2)sc2c1CCN(Cc1ccccc1)C2,-10.5%
15,CCn1c(=N)c(S(=O)(=O)c2ccccc2)cc2c(=O)n3ccccc3nc21,-10.1%
16,COc1cccc(N2CCN(C(=O)C3CCCN(S(=O)(=O)c4cnc[nH]4)C3)CC2)c1 (stereo not drawn),34.1%
17,COc1ccccc1N1CCN(C2CCC(C)CC2)CC1 (stereo not drawn),-4.57%
18,Cc1noc(C)c1S(=O)(=O)N(CC(=O)N1CCCCCC1)c1ccc(C(C)C)cc1,-16.6%
19,CC(=O)NNc1cc(N2CCOCC2)nc(N2CCOCC2)n1,-6.77%
